This note sets out measurements from PubChem BioAssay.

A word on the inhibition: it is how much of the control response was suppressed.

Calls of active or inactive are those of the source. The rule behind the calls is not given here.

In this experiment the target is Pantothenate synthetase (Mycobacterium tuberculosis (strain ATCC 25618 / H37Rv)) (UniProt P9WIL5). The experiment is described as follows: Recombinant Mtb pantothenate synthetase (PanC) inhibitors, coupled enzyme, confirmatory (AID 375).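 Note: 0% = full reaction with vehicle and 100% = no enzyme background.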 The settings on record: coupled enzyme assay; at 10 µM, hits give high values.
Sequence of Pantothenate synthetase (Mycobacterium tuberculosis (strain ATCC 25618 / H37Rv)) (P9WIL5 whole entry, looked up): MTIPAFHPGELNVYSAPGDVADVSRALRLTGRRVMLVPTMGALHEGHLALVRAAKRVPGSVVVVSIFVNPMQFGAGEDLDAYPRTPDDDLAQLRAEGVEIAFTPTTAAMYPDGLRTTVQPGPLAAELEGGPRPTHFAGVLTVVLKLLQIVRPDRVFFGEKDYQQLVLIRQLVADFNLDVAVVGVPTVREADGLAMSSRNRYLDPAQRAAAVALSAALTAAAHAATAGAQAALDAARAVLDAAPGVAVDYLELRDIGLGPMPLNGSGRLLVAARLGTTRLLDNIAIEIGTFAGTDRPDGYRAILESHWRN
In the case of `C#CC(CO)N(CCN(Cc1ccccc1)C(C#C)CO)Cc1ccccc1` (stereo not given), the inhibition was 9% (inactive).

Take `O=C(CCCn1c(=O)c2sccc2n(CC(=O)NCc2ccco2)c1=O)NCc1ccco1`: the inhibition was 0% (inactive).

Consider `Cc1cc(/C=c2/sc3nc4ccccc4n3c2=O)c(C)n1-c1ccccn1`, for which the inhibition was 1% (inactive).

For the compound `CCCOc1ccc(N2C(=O)C3ON(c4ccccc4)C(c4ccc(O)c(OC)c4)C3C2=O)cc1` (stereo not given), the inhibition is 1% (inactive).

Consider `Cc1cc(C)cc(NS(=O)(=O)c2ccc3[nH]cc(C(=O)NCc4ccco4)c(=O)c3c2)c1`, for which the inhibition was 0% (inactive).

Turning to `CCOC(=O)N1CCN(C(=O)c2n[nH]c(=O)c3ccccc23)CC1`, the inhibition was 2% (inactive).

For the compound `COc1ccc(C)cc1NC(=O)c1nc2nc(C)cc(C)n2n1`, the inhibition was 7% (inactive).

`CCCc1c(OCCCCc2nn[nH]n2)ccc(C(C)=O)c1O`: the inhibition was 0% (inactive).

As for `c1ccc2oc(SCc3cn4ccccc4n3)nc2c1`, the inhibition was 0% (inactive).

For the compound `COC(=O)c1c(N)n(-c2cc(OC)cc(OC)c2)c2nc3ccccc3nc12`, the inhibition was 1% (inactive).

Take `O=C(CCNS(=O)(=O)c1cccc2nsnc12)NCc1cccs1`: the inhibition was 1% (inactive).

For `O=C(NCc1ccccc1)c1cc(-c2ccco2)on1`, the inhibition was 0% (inactive).

On to `Nc1[nH]nc2nc(N3CCCC3)nc(-c3ccccc3)c12`, for which the inhibition was 0% (inactive).

For the compound `CCOC(=O)c1[nH]c(CSc2nnc(-c3ccncc3)n2CCOC)c(C(=O)OCC)c1C`, the inhibition is 3% (inactive).

Turning to `COc1cc(S(=O)(=O)N2CCOCC2)ccc1NC(=O)COC(=O)C12CC3CC(CC(C3)C1)C2`, the inhibition is 1% (inactive).

For the compound `CCOC(=O)c1c(C)oc2ccc(OCC(=O)N(CC)CC)cc12`, the inhibition was 4% (inactive).

Take `Cc1ccc2[nH]c(=O)c(-c3noc(-c4ccncc4)n3)cc2c1`: the inhibition was 2% (inactive).

For the compound `Cn1nnnc1SCC(=O)N1CCN(c2ccccc2)CC1`, the inhibition was 0% (inactive).

As for `COc1cc(OC)c2c(c1)OC(c1ccc(OC)c(OC)c1)C(O)C2=O` (stereo not given), the inhibition is 1% (inactive).

Consider `CCOC(=O)C(C)(C)Sc1nc2c(cnn2-c2ccc(C)cc2)c(=O)[nH]1`, for which the inhibition was 0% (inactive).

With `O=C(NC1CCCC1)c1c[nH]c2ccc(F)cc2c1=O`, the inhibition is 0% (inactive).

`CN(C)CCCN1C(=O)CSC1c1ccccc1` (stereo not given): the inhibition is 0% (inactive).

On to `N#CCSc1nc2c(c(C3CC=CCC3)c1C#N)CCC2` (stereo not given), for which the inhibition was 6% (inactive).

Take `O=C(NC1CC1)C1CCC(=O)N1C1CCCC1` (stereo not given): the inhibition is 4% (inactive).

Turning to `Cc1c(C)n(C(=O)CN2CCN(c3ccccn3)CC2)c2ccccc12`, the inhibition was 0% (inactive).

On to `CCOC(=O)C1CN(S(=O)(=O)c2ccc(C)cc2)CCN1S(=O)(=O)c1ccc(C)cc1` (stereo not given), for which the inhibition is 0% (inactive).

Turning to `CCCCOC(=O)Nc1nccs1`, the inhibition was 9% (inactive).

For `C=CCOC(=O)C1=C(C)OC(N)=C(C#N)C1c1ccc2c(c1)OCO2` (stereo not given), the inhibition was 9% (inactive).

In the case of `CCn1c(SCC(=O)c2ccc3c(c2)OCCO3)nnc1-c1ccco1`, the inhibition is 11% (inactive).

For `CCn1cc(C2=NCC(C)O2)c2ccccc21` (stereo not given), the inhibition is 2% (inactive).

As to `CN(C)/C=c1\sc2c(C#N)cc(C(=O)c3ccc(Br)cc3)n2c1=O`, the inhibition is 5% (inactive).

`CCOc1cccc(C(=O)N2CCCCC2c2cccnc2)c1` (stereo not given): the inhibition was 0% (inactive).

With `O=c1c2ccc(-c3nnc4n3-c3ccccc3SC4)cc2nc2n1CCCCC2`, the inhibition was 0% (inactive).

For `CCCn1c(=O)c2ccccc2n2c(SCCOc3ccccc3F)nnc12`, the inhibition was 0% (inactive).

On to `COc1ccccc1S(=O)(=O)Cc1ccc(C(=O)N2CCN(c3ccccn3)CC2)o1`, for which the inhibition was 0% (inactive).

Turning to `O=C(NCc1ccco1)c1cc2sccc2n1Cc1ccccc1`, the inhibition is 0% (inactive).

On to `O=C(c1ccc2c(c1)c(=O)oc1ccccc12)N1CCCCC1`, for which the inhibition was 6% (inactive).

For `COc1ccc(Cl)cc1Nc1nc(NCCO)nc(N2CCCC2)n1`, the inhibition was 9% (inactive).

Take `Cc1csc(OCc2ccc(C#N)cc2)n1`: the inhibition is 0% (inactive).

For the compound `CN1C(=O)CCC1(O)c1ccccc1` (stereo not given), the inhibition is 0% (inactive).
